Activity calls are given as the source filed them. How the source made its calls: active means hit-call score of the fitted dose curve at least 0.9, where 1 is the maximum; inactive means score below 0.9.
What was measured:
Details in all cases: mRNA level, 48 h; actives raise or lower the signal
[1] = read-out: Tumor necrosis factor receptor superfamily member 6 (Homo sapiens) (UniProt P25445); test: LTEA_HepaRG_FAS: Life Technologies and Expression Analysis (LTEA) Assay for Fas cell surface death receptor (FAS) using HepaRG (AID 2283447)
Outline: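 Differentiated human HepaRG cells, pre-cultured 48 h, were exposed in duplicate for 48 h to 8-point half-log concentrations (top 100 uM, 0.5% DMSO) in serum-free induction medium; FAS mRNA measured by qRT-PCR, normalized to ACTB/GAPDH/POLR2A, bidirectional fit versus DMSO.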

[2] = read-out: Fatty acid synthase (Homo sapiens) (UniProt P49327); test: LTEA_HepaRG_FASN: Life Technologies and Expression Analysis (LTEA) Assay for Fatty Acid Synthase (FASN) using HepaRG (AID 2283448)
Outline: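 In human HepaRG cultures, 48 h chemical exposure (up to 100 uM, 0.5% DMSO) preceded TaqMan qRT-PCR of FASN.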

[3] = read-out: Cyclin D2 (CCND2), CCND2 (gene 894); test: LTEA_HepaRG_CCND2: Life Technologies and Expression Analysis (LTEA) Assay for Cyclin D2 (CCND2) using HepaRG (AID 2283449);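 further: CCND2 transcript measured by TaqMan qRT-PCR and normalised to three housekeeping genes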
Outline: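 In this HepaRG study, an eight-point concentration series (max 100 uM, 0.5% DMSO) is applied for 48 h. CCND2 mRNA change is derived by qRT-PCR normalised to ACTB, GAPDH and POLR2A.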

[4] = read-out: Cyclin Dependent Kinase Inhibitor 1A (CDKN1A), CDKN1A (gene 1026); test: LTEA_HepaRG_CDKN1A: Life Technologies and Expression Analysis (LTEA) Assay for Cyclin Dependent Kinase Inhibitor 1A (CDKN1A) using HepaRG (AID 2283450)
Outline: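 Gain or loss of CDKN1A transcript is scored by bidirectional fitting against 0.5% DMSO vehicle. Human HepaRG cultures receive chemicals for 48 h across an 8-point series peaking at 100 uM; expression comes from qRT-PCR.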

[5] = read-out: Cyclin D1 (CCND1), CCND1 (gene 595); test: LTEA_HepaRG_CCND1: Life Technologies and Expression Analysis (LTEA) Assay for Cyclin D1 (CCND1) using HepaRG (AID 2283451);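 on AC50: TaqMan qRT-PCR transcript level normalised to ACTB GAPDH and POLR2A housekeeping genes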
Outline: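 Expression change is measured by qRT-PCR in HepaRG cells after 48 h treatment across eight concentrations topping at 100 uM, with duplicate wells and DMSO (0.5%) serving as baseline for bidirectional fitting.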

[6] = read-out: catalase (CAT), CAT (gene 847); test: LTEA_HepaRG_CAT: Life Technologies and Expression Analysis (LTEA) Assay for catalase (CAT) using HepaRG (AID 2283452);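 on AC50: TaqMan qRT-PCR signal normalized to ACTB GAPDH and POLR2A housekeeping genes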
Outline: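 Differentiated HepaRG cells in serum-free induction medium were dosed 48 h in duplicate, eight half-log concentrations from 100 uM in 0.5% DMSO. Transcript measured by TaqMan qRT-PCR, normalised to ACTB/GAPDH/POLR2A, fitted bidirectionally against DMSO.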

[7] = read-out: flavin-containing dimethylaniline monooxygenases 3 (FMO3), FMO3 (gene 2328); test: LTEA_HepaRG_FMO3: Life Technologies and Expression Analysis (LTEA) Assay for flavin-containing dimethylaniline monooxygenases 3 (FMO3) using HepaRG (AID 2283453);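 on AC50: FMO3 transcript by TaqMan qRT-PCR normalized to ACTB GAPDH and POLR2A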
Outline: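 Eight-point concentration-response in serum-free HepaRG cultures (top 100 uM, 0.5% DMSO, 48 h). Read-out: FMO3 mRNA level normalized to three endogenous control genes, fitted bidirectionally versus vehicle.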

[8] = read-out: Cytochrome P450 (CYP1A1), CYP1A1 (gene 1543); test: LTEA_HepaRG_CYP1A1: Life Technologies and Expression Analysis (LTEA) Assay for Cytochrome P450 (CYP1A1) using HepaRG (AID 2283454)
Outline: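 Using HepaRG cultures with 0.5% DMSO as vehicle, eight-concentration exposures (max 100 uM) lasted 48 h. Transcript levels were measured by TaqMan qRT-PCR and normalized to ACTB, GAPDH and POLR2A.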

[9] = read-out: CFLAR gene, CFLAR (gene 8837); test: LTEA_HepaRG_CFLAR: Life Technologies and Expression Analysis (LTEA) Assay for CFLAR gene using HepaRG (AID 2283455)
Outline: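 Gain- or loss-of-signal changes in CFLAR transcript were fitted bidirectionally relative to 0.5% DMSO. Cells (HepaRG, duplicate wells) were dosed for 48 h across eight half-log concentrations topping at 100 uM; quantitation by TaqMan qRT-PCR.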

[10] = read-out: Forkhead box O1 (FOXO1), FOXO1 (gene 2308); test: LTEA_HepaRG_FOXO1: Life Technologies and Expression Analysis (LTEA) Assay for Forkhead box O1 (FOXO1) using HepaRG (AID 2283456)
Outline: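 Using one lot of HepaRG hepatic cells kept in 0.5% DMSO, the team applied test chemicals in duplicate, half-log dilutions from 100 uM, for 48 h. Expression, normalised to ACTB/GAPDH/POLR2A, was compared with vehicle in either direction.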

[11] = read-out: growth arrest and DNA damage 45 (GADD45A), GADD45A (gene 1647); test: LTEA_HepaRG_GADD45A: Life Technologies and Expression Analysis (LTEA) Assay for growth arrest and DNA damage 45 (GADD45A) using HepaRG (AID 2283458)
Outline: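 Eight-point concentration-response in HepaRG cells: 48 h chemical exposure, 0.5% DMSO vehicle, top dose 100 uM. Normalized qRT-PCR mRNA readout with bidirectional fitting relative to DMSO.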

[12] = read-out: Forkhead box O3 (FOXO3), FOXO3 (gene 2309); test: LTEA_HepaRG_FOXO3: Life Technologies and Expression Analysis (LTEA) Assay for Forkhead box O3 (FOXO3) using HepaRG (AID 2283459)
Outline: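 Gene-expression endpoint: FOXO3 transcript level by qRT-PCR in HepaRG cultures treated 48 h with chemicals up to 100 uM (half-log, 0.5% DMSO vehicle).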

Measured: AC50

Sequence of Fatty acid synthase (Homo sapiens) (P49327 whole entry, looked up): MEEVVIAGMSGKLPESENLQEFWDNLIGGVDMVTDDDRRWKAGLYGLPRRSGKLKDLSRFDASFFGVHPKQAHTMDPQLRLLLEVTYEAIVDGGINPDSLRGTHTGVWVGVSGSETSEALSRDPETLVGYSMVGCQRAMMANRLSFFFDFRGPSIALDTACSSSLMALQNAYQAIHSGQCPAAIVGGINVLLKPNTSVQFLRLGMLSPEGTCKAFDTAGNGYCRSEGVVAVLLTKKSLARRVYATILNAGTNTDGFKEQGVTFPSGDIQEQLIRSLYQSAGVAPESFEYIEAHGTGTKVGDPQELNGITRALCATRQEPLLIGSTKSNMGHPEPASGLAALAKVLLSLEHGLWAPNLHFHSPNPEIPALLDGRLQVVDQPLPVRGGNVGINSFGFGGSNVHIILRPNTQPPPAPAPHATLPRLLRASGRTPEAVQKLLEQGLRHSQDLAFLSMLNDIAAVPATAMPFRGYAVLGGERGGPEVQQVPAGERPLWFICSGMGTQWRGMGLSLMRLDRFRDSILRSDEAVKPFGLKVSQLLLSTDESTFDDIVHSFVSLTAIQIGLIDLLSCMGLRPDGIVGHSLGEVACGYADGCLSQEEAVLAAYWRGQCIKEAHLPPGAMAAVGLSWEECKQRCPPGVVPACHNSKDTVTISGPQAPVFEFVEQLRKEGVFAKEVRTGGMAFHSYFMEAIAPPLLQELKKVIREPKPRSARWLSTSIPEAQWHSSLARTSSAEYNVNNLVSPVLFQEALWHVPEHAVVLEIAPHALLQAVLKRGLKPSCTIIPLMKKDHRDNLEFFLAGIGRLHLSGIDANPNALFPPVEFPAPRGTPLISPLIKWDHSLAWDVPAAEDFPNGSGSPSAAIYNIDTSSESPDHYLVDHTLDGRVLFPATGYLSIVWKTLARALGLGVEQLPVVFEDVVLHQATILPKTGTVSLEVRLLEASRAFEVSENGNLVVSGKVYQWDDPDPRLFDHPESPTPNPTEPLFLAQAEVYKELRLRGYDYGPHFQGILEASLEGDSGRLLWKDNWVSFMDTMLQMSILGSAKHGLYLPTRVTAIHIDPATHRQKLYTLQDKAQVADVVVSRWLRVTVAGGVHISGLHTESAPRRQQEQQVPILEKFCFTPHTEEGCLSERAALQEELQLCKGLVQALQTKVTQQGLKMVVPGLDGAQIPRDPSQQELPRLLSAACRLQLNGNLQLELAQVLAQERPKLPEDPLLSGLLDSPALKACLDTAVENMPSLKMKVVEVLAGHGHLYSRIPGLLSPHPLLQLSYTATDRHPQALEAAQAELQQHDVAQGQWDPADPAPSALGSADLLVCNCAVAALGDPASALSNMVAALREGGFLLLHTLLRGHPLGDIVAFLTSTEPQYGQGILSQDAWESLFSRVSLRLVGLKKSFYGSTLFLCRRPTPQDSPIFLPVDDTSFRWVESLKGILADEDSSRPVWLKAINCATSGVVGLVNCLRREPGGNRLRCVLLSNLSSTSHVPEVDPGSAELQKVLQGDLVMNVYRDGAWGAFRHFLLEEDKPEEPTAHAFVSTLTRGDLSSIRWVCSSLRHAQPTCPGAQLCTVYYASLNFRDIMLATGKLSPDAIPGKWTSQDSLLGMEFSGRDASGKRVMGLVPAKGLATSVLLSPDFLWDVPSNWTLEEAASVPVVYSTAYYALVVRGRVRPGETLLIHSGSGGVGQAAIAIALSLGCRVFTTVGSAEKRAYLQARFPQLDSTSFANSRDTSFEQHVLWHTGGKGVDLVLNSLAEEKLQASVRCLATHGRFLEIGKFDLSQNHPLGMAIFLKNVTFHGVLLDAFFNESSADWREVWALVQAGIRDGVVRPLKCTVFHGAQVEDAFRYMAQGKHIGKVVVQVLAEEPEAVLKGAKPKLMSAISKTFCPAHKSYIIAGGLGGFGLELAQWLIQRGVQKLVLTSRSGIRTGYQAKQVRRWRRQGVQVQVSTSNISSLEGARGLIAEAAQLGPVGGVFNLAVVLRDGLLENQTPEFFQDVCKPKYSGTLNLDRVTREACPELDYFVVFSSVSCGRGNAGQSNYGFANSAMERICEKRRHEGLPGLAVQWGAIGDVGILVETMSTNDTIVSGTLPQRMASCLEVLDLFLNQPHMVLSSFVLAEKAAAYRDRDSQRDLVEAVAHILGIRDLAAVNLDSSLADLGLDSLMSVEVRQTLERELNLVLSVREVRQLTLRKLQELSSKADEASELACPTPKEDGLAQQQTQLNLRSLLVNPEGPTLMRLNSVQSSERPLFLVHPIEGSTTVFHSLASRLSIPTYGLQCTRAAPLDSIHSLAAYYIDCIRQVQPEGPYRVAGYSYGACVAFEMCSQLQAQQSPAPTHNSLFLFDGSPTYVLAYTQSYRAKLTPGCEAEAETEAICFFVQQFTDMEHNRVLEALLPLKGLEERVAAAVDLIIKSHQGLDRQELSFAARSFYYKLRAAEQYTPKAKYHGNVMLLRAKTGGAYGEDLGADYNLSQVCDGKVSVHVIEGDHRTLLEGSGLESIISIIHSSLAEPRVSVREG

CCCCOCN(C(=O)CCl)c1c(CC)cccc1CC
active: [8] 74 µM
not listed: [12]
inactive: all other assays above

CC(C)=CC1C(C(=O)OCc2coc(Cc3ccccc3)c2)C1(C)C (stereo unspecified)
active: [8] 60.8 µM
not listed: [10] | [12]
inactive: all other assays above

CCOP(=O)(OCC)Oc1nc(Cl)c(Cl)cc1Cl
active: [2] 60.2 µM | [5] 80.7 µM | [6] 91.1 µM | [7] 79.3 µM | [8] 73.5 µM
inactive: [1] | [3] | [4] | [9] | [11]

Cc1ccc(N=CN(C)C=Nc2ccc(C)cc2C)c(C)c1
active: [8] 41.2 µM
not listed: [3] | [10] | [12]
inactive: all other assays above

CO/N=C(/C1=NOCCO1)c1ccccc1Oc1ncnc(Oc2ccccc2Cl)c1F
active: [1] 50 µM | [2] 62.7 µM | [4] 28.5 µM | [6] 19.7 µM | [7] 24.9 µM | [8] 33 µM | [10] 10 µM | [11] 29.6 µM
inactive: [3] | [5] | [9]

CC1(C)C(C(=O)OC(C#N)c2cccc(Oc3ccccc3)c2)C1(C)C (stereo unspecified)
active: [8] 50 µM
inactive: all other assays above

Clc1cccc(C(Cl)(Cl)Cl)n1
active: [11] 89.4 µM
not listed: [12]
inactive: all other assays above

O=P(O)(O)CCCl
active: [4] 0.373 µM | [5] 0.261 µM
not listed: [3] | [12]
inactive: all other assays above

O=C(O)c1c(Cl)ccc2cc(Cl)cnc12
active: [11] 0.00381 µM
not listed: [10]
inactive: all other assays above

COCC(C)N(C(=O)CCl)c1c(C)csc1C (stereo unspecified)
active: [8] 50 µM
not listed: [3] | [12]
inactive: all other assays above

COP(=O)(OC)O/C(C)=C/C(=O)N(C)C
not listed: [10]
inactive: all other assays above

OC(c1ccc(Cl)cc1)(c1ccc(Cl)cc1)C(Cl)(Cl)Cl
active: [1] 50 µM | [2] 34.8 µM | [4] 83.7 µM | [6] 71.2 µM | [8] 11.9 µM | [10] 79.5 µM
inactive: [5] | [9] | [11]

CCCCC(O)(Cn1cncn1)c1ccc(Cl)cc1Cl (stereo unspecified)
inactive: [3]
active: [1] 87.4 µM | [2] 85.7 µM | [4] 35.4 µM | [5] 57.7 µM | [6] 73 µM | [7] 75.9 µM | [8] 12.9 µM | [9] 66.5 µM | [10] 80.2 µM | [11] 89.9 µM

CNC(=O)N(C)c1nnc(C(C)(C)C)s1
active: [8] 42.9 µM
not listed: [3] | [12]
inactive: all other assays above

C=C(C)CN(CC)c1c([N+](=O)[O-])cc(C(F)(F)F)cc1[N+](=O)[O-]
active: [8] 44.4 µM
not listed: [10]
inactive: all other assays above

CCOc1nc(F)cc2nc(S(=O)(=O)Nc3c(Cl)cccc3Cl)nn12
not listed: [10] | [12]
inactive: all other assays above

O=c1n(Cl)c(=O)n(Cl)c(=O)n1Cl
active: [8] 60.2 µM
not listed: [10]
inactive: all other assays above

CN=C=S
not listed: [10]
inactive: all other assays above

CS(=O)(=O)c1cc(C(F)(F)F)ccc1C(=O)c1cnoc1C1CC1
active: [8] 78 µM
not listed: [12]
inactive: all other assays above

CC(C)C1(C)N=C(c2ncccc2C(=O)O)NC1=O (stereo unspecified)
not listed: [3]
inactive: all other assays above

Cc1cc(C)nc(Nc2ccccc2)n1
active: [8] 1.2 µM
not listed: [3] | [10] | [12]
inactive: all other assays above

Cn1c(-c2ccccc2)cc(-c2ccccc2)[n+]1C
inactive: [1] | [3] | [11]
active: [2] 11.7 µM | [4] 50 µM | [5] 75.6 µM | [6] 21.9 µM | [7] 50 µM | [8] 75 µM | [9] 82.3 µM | [12] 2.57 µM

COC(=O)c1c(C(F)F)nc(C(F)(F)F)c(C2=NCCS2)c1CC(C)C
active: [11] 0.0299 µM
not listed: [10] | [12]
inactive: all other assays above

From PubChem BioAssay (EPA / NIEHS)
